Source: PubChem BioAssay AID1159580 (chemical genetic matrix, 2015)
Out of some 5,500 compounds screened, about 2,000 (36%) were called active. About 18% were inconclusive and are not listed. Cut-off read from the data, not from the text of the source: active = normalized growth mostly below about 0.91 (no sharp cut-off); inconclusive = no clear call, values can overlap the other calls; inactive = mostly above about 0.92. This is one part of the list.

Assay: chemical genetic growth profiling, strain panel (AID 1159580);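 note: tested at 20 µM; growth read once vehicle control cultures reached saturation at 30 °C; 1 = growth at the plate median or of vehicle wells; lower values mean less growth of the strain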
Conditions: S. cerevisiae deletion strains, growth OD

Measured: normalized growth

O=C(Nc1ccc(F)cc1F)c1cc(Cl)c(-n2cccc2)c(Cl)c1
inactive: locus YAR019C, strain CDC15, active compounds read low 0.975 | locus YBL105C, strain PKC1, active compounds read low 0.972 | locus YBR135W, strain CKS1, active compounds read low 0.971 | locus YBR136W, strain MEC1, active compounds read low 0.969 | locus YBR160W, strain CDC28, active compounds read low 0.973 | locus YDL017W, strain CDC7, active compounds read low 0.974 | locus YDL028C, strain MPS1, active compounds read low 0.969 | locus YDL101C, strain DUN1, active compounds read low 0.984 | locus YDL108W, strain KIN28, active compounds read low 0.974 | locus YDL132W, strain cdc53, active compounds read low 0.976 | locus YDL214C, strain PRR2, active compounds read low 0.942 | locus YDR052C, strain DBF4, active compounds read low 0.98 | locus YDR054C, strain cdc34, active compounds read low 0.961 | locus YDR226W, strain ADK1, active compounds read low 0.97 | locus YDR477W, strain SNF1, active compounds read low 0.936 | locus YER123W, strain YCK3, active compounds read low 0.905 | locus YER133W, strain GLC7, active compounds read low 0.898 | locus YFL009W, strain cdc4, active compounds read low 0.97 | locus YFL029C, strain CAK1, active compounds read low 0.967 | locus YFR003C, strain YPI1, active compounds read low 0.975 | locus YFR019W, strain FAB1, active compounds read low 0.944 | locus YFR028C, strain CDC14, active compounds read low 0.977 | locus YGR040W, strain KSS1, active compounds read low 0.94 | locus YGR052W, strain FMP48, active compounds read low 0.984 | locus YGR092W, strain DBF2, active compounds read low 0.942 | locus YHR079C, strain IRE1, active compounds read low 0.864 | locus YHR082C, strain KSP1, active compounds read low 1.05 | locus YHR205W, strain SCH9, active compounds read low 0.911 | locus YIL147C, strain SLN1, active compounds read low 0.976 | locus YJL095W, strain BCK1, active compounds read low 0.866 | locus YJL128C, strain PBS2, active compounds read low 0.953 | locus YJL157C, strain FAR1, active compounds read low 0.934 | locus YJR016C, strain ILV3, active compounds read low 0.985 | locus YJR066W, strain TOR1 (second series), active compounds read low 0.869 | locus YJR066W, strain TOR1, active compounds read low 0.993 | locus YKL048C, strain ELM1, active compounds read low 0.953 | locus YKL067W, strain YNK1, active compounds read low 0.928 | locus YKL101W, strain HSL1, active compounds read low 0.929 | locus YKL193C, strain SDS22, active compounds read low 0.983 | locus YKL203C, strain TOR2, active compounds read low 0.968 | locus YLR133W, strain CKI1, active compounds read low 0.942 | locus YLR403W, strain SFP1, active compounds read low 0.902 | locus YML070W, strain DAK1, active compounds read low 0.925 | locus YMR001C, strain CDC5, active compounds read low 0.973 | locus YMR205C, strain PFK2 (second series), active compounds read low 0.959 | locus YMR277W, strain FCP1, active compounds read low 0.963 | locus YNL006W, strain LST8, active compounds read low 0.977 | locus YNL020C, strain ARK1, active compounds read low 0.911 | locus YNL161W, strain CBK1, active compounds read low 0.967 | locus YNL183C, strain NPR1, active compounds read low 0.951 | locus YNL207W, strain RIO2, active compounds read low 0.97 | locus YNL222W, strain SSU72, active compounds read low 0.977 | locus YNL307C, strain MCK1 (second series), active compounds read low 0.926 | locus YOL078W, strain AVO1, active compounds read low 0.981 | locus YOL136C, strain PFK27, active compounds read low 0.925 | locus YOR061W, strain CKA2, active compounds read low 0.926 | locus YOR119C, strain RIO1, active compounds read low 0.999 | locus YOR231W, strain MKK1, active compounds read low 0.88 | locus YOR329C, strain SCD5, active compounds read low 0.968 | locus YPL031C, strain PHO85, active compounds read low 0.922 | locus YPL153C, strain RAD53, active compounds read low 0.928 | locus YPL204W, strain HRR25, active compounds read low 0.908 | locus YPL209C, strain IPL1, active compounds read low 0.975 | locus YPR025C, strain CCL1, active compounds read low 0.968 | locus YPR106W, strain ISR1, active compounds read low 0.978 | locus YPR111W, strain DBF20, active compounds read low 0.962 | strain NNK1, active compounds read low 0.977 | strain TSCII, active compounds read low 0.968
active: locus YHR030C, strain SLT2, active compounds read low 0.784 | locus YLR113W, strain HOG1, active compounds read low 0.788 | locus YPL256C, strain CLN2, active compounds read low 0.829
